Compound activity: PubChem, National Center for Advancing Translational Sciences (NCATS)
ALDH1A1 block – inhibitors of human aldehyde dehydrogenase 1A1; Purified ALDH1A1, NADH fluorescence, propionaldehyde substrate; Potency, µM (highest dose often 75.3 µM), inactives show at the top dose activity, negative = inhibition, hits mostly inhibitors; actives 7.3% (n = 220,000); AID 1030; active means well fitted inhibition curve with a large enough effect, not every such curve was filed as active; inconclusive means small, poorly fitted or top-dose-only effect, or another doubt; inactive means no such curve, though single readings can be large or run the other way;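 further: plate controls were no enzyme wells and a reference inhibitor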
Target sequence (P00352 whole entry, looked up): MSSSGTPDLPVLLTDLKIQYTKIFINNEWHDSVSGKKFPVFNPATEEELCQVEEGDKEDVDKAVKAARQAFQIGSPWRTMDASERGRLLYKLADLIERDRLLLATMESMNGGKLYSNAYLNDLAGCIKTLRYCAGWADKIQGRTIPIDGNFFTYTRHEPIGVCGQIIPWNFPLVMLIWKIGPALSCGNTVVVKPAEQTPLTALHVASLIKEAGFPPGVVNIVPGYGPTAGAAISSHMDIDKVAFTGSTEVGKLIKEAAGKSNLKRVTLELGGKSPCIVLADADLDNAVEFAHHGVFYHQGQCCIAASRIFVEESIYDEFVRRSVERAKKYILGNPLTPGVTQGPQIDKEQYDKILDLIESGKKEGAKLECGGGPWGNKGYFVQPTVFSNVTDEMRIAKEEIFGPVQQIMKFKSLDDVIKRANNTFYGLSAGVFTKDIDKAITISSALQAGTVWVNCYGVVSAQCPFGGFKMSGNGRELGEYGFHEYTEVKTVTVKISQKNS
HttQ103 aggreg – reduces HttQ103-GFP aggregates in PC12 cells. PC12 HttQ103-GFP aggregates, Acumen cytometry, 40 h. Potency, µM (top dose mostly 46.1 µM), for the others: at the top dose activity change, negative = inhibition, usual class: inhibitors. actives 1.1% (n = 220,000). AID 1688; further: on the % scale 0 is the no-effect control and ±100 the full control effect; nearly all actives have a fitted effect of over 60% in size
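Inducible Q103 Huntingtin exon 1–GFP PC12 line, 1500 cells/well in phenol red free DMEM with 5% equine and 5% calf serum. Tebufenozide 100 nM induced expression; compounds titrated; aggregates quantified by cytometry.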
LMNA splice mod – changes lamin A minigene splicing in HeLa cells; HeLa LMNA splicing GFP/RFP minigene ratio, 48 h; Potency, µM (series often up to 46.1 µM), for the others: top-dose ratio change, negative = inhibition, actives largely listed as inhibitors; actives 0.01% (n = 200,000); AID 1487; active means well fitted inhibition curve with a large enough effect in the signal ratio, with a control signal flat, not every such curve was filed as active; inconclusive means small, poorly fitted or top-dose-only effect, or effect the other way, or a change in a side signal; the % refers to the signal ratio; further: on the % scale 0 is the no-effect control and ±100 the full control effect
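S3 HeLa stable clones carrying a lamin A-EGFP splicing minigene plus DsRed2 were seeded at 600 cells/well in Opti-MEM with 2% FBS, pin-dosed and incubated 48 h at 37°C. Acumen cytometry (488 nm) gave the GFP/RFP total-intensity ratio.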
HTT cytoprotect – protects HTT-Q103 PC12 cells, measured by ATP. PC12 HTT-Q103 induced, cytoprotection, ATP luminescence, 40 h. Potency, µM (top dose mostly 56.4 µM), for inactives: cytoprotection (ATP increase), most hits filed as activators. actives 0.14% (n = 230,000); further: % of control where 0% means no effect; nearly all actives have a fitted effect of over 45% in size
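ATP quantification (ATPlite) reports survival of PC12 cells in which tebufenozide, 100 nM final, switches on Htt exon 1 with 103 glutamines linked to GFP; compounds are titrated.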
KinaseGlo FLuc – blocks Kinase-Glo luciferase, a counter-screen artifact; actives 0.28% (n = 200,000); Potency, µM (top dose mostly 38.3 µM), inactives show top-dose activity change, negative = inhibition, actives largely listed as inhibitors; Q27757; Kinase-Glo luciferase, ATP luminescence, 8 min; AID 1379; further: on the % scale 0 is the no-effect control and ±100 the full control effect; nearly all actives have a fitted effect of over 60% in size
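Compound is pinned into ATP-containing buffer (10 uM ATP, imidazole pH 7.2, 7 mM MgCl2). Kinase-Glo luciferase reagent is then added. Light output is recorded following an 8-min room-temperature incubation.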
HPGD inh – inhibitors of human 15-hydroxyprostaglandin dehydrogenase (HPGD) | purified HPGD, NADH fluorescence kinetic, PGE2 substrate | Potency, µM, inactives show top-dose activity change, negative = inhibition, usual class: inhibitors | actives 4.3% (n = 150,000) | AID 894; active means well fitted inhibition curve with a large enough effect, not every such curve was filed as active; inconclusive means small, poorly fitted or top-dose-only effect, or another doubt; inactive means no such curve, though single readings can be large or run the other way; further: on the % scale 0 is the no-effect control and ±100 the full control effect
Target sequence (P15428 whole entry, looked up): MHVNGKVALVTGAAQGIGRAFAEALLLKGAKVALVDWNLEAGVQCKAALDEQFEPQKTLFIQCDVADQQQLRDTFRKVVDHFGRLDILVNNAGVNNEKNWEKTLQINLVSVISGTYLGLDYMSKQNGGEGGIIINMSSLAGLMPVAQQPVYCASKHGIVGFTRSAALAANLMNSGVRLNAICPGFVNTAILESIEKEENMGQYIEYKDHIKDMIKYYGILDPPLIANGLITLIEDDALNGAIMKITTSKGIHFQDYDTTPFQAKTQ
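NADH formation kinetics: reaction with 30 uM PGE2 and 1 mM NAD+ (final), 20 nM enzyme, Tris-HCl pH 8 with Tween 20, after 15 min compound preincubation at room temperature. Fluorescence change, last versus first of five reads.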
* = called active by the depositor; u = inconclusive; x = not tested or not shown; [ ] = remark or other dose. Compounds with a hit are over-represented: about 9% of the library has one in this group of screens. Unless noted, the call rests on the fitted dose curve; in most records, active means well fitted curve in the direction sought with a large enough effect; inconclusive means small, poorly fitted or top-dose-only effect, or another doubt; inactive means no such curve, though single readings can be large; an effect the other way counts as inactive or inconclusive. Potency means the concentration at half of the fitted maximal effect.

SMILES	ALDH1A1 block	HttQ103 aggreg	LMNA splice mod	HTT cytoprotect	KinaseGlo FLuc	HPGD inh
S=C(NCc1ccccc1)N1CCn2cccc2C1c1cccnc1 (centres undefined)	3.5µM*	-7%	x	-18%	-3%	x
O=C(CSc1ncnc2c1oc1ccccc12)c1cccs1	10%	4%	12%	-13%[0.074 µM]	-2%	-26%
CCN(CC)c1ccc(C(=O)N/N=C(\C)c2ccc(OC)c(OC)c2)cc1	u	16%	-16%	1%[10 µM]	0%	u
COc1ccc(C(C)=O)cc1COC(=O)c1ccc(N)c([N+](=O)[O-])c1	10µM*	0%	-9%[46 µM]	-22%	2%	x
CCOC(=O)c1sc(=S)n(C)c1NC(=O)c1ccc(F)cc1	2.5µM*	-2%	-14%	-4%[10 µM]	-2%	7.9µM*
O=C(C1COc2ccccc2O1)N1CCc2ccccc2C1 (centres undefined)	u	-9%	2%	2%[10 µM]	-2%	7.1µM*
OCCNC(=S)Nc1ccc2c(c1)OCCO2	5%	-1%[9.22 µM]	x	23%[10 µM]	x	x
Cc1ccc(CNc2ncnc3cc(Cl)ccc23)o1	-6%	13µM*	u	-10%	-1%	-15%
Cc1ccc(N(CC(=O)NCCSCc2ccco2)S(=O)(=O)c2ccc(F)cc2)cc1	20µM*	-9%[9.22 µM]	u	7%[10 µM]	0%	x
Cc1cc(C)cc(N2CCn3c2nc2c3c(=O)n(CCCc3ccccc3)c(=O)n2C)c1	x	x	2%[46 µM]	x	x	x
CCOc1ccc(OCC)c(NC(=O)CNS(=O)(=O)c2cccs2)c1	-6%	10%	-2%	6%	-1%	-5%
COc1ccc(C(C)=O)cc1COC(=O)c1cccnc1SC	10µM*	0%	12%[46 µM]	-54%	1%	x
CCNC(=O)COC(=O)c1ccc(-n2nc(C)cc2C)cc1	8%	5%	-5%[46 µM]	17%	-1%	x
COC(=O)c1cccc(NC(=O)c2nn(C(C)C)c(=O)c3ccccc23)c1	-5%	-9%	-4%	1%[10 µM]	10%	-9%
CCN1C(=O)/C(=C/C=C2\C=CN(CC)c3ccccc32)SC1=S	u	-2%	-11%	13%[10 µM]	-26%	-14%
Cc1ccc(C(=O)Cn2nnc(-c3ccccc3-n3cnnn3)n2)cc1	u	10%	8%	-20%[10 µM]	5%	-12%
O=C(CNC(=O)c1ccccc1)OCc1nc2ccccc2s1	5%	u	-6%	20%[10 µM]	x	x
CCOC(=O)c1c(NC(=O)c2ccccc2Cl)sc2c1CCCC2	x	x	-29%[46 µM]	x	x	x
O=C1CNC(=O)/C1=C/c1ccc(Br)cc1	x	12%[9.22 µM]	x	27%[10 µM]	x	x
COc1cccc(-c2cc(C(F)(F)F)n3ncc(C(=O)N4CCc5ccccc5C4)c3n2)c1	u	x	x	x	-4%	x
O=C(CSc1nc2ccccc2s1)N1c2ccccc2Sc2ccc(Cl)cc21	u	4%	u	16%	-3%	-5%
Cc1ccc(CN(Cc2cccnc2)C(=O)CN2C(=O)COc3ccccc32)o1	28µM*	-8%	-4%	-17%	-5%	-9%
CC(=O)c1c(C)nc(-c2ccc(Cl)cc2)nc1N	22µM*	-1%	x	x	-6%	x
CC(=O)[C@@H]1[C@H]2[C@H](C(=O)[C@H]3OC[C@@H]2O3)[C@H]2C=Cc3ccccc3N21	25µM*	x	x	8%[1.9 µM]	u	-25%
COc1ccc(NC(=S)N2CCC(N(C)CCN3CCOCC3)CC2)cc1Cl	11%	23%	-10%	-2%[10 µM]	1%	-4%
SMILES	ALDH1A1 block	HttQ103 aggreg	LMNA splice mod	HTT cytoprotect	KinaseGlo FLuc	HPGD inh
CCN(C(=O)COC(=O)c1cc([N+](=O)[O-])ccc1N1CCCCC1)C1CCS(=O)(=O)C1 (centres undefined)	14µM*	-5%	x	-19%	-2%	x
CCCn1c2ccccc2c2cnn(CC(=O)NCCCN(CC)c3ccccc3)c(=O)c21	x	x	-24%[46 µM]	x	x	x
COC(=O)C1C(=O)C2=C(CC1C)NC(C)=C(C(=O)OC1CCCCC1)C2c1ccc(N(C)C)cc1 (centres undefined)	8.9µM*	-21%	-15%	-1%[10 µM]	1%	-16%
O=C(C(c1ccccc1)c1ccccc1)N1CCOCC1	-8%	4%	7%	8%	13%	-18%
COc1ccccc1N(C)S(=O)(=O)c1ccc(C(=O)OCC(N)=O)cc1	6%	9%	u	17%[10 µM]	0%	x
O=C(NC1CCCCC1)C(=S)NCCc1ccccc1	18µM*	-4%	-3%[46 µM]	x	2%	x
COc1ccc(S(=O)(=O)N(CC(=O)Nc2cccnc2)c2ccccc2OC)cc1	10µM*	u	6%	-12%	2%	2.2µM*
Cc1c(N=C2NC(=O)C(CC(=O)Nc3ccccc3)S2)c(=O)n(-c2ccccc2)n1C (centres undefined)	-3%	-5%	-3%	23%[0.074 µM]	2%	-4%
CC(C)C(=O)N1CCc2cc(-c3csc(N)n3)ccc21	14µM*	8%	7%	-29%	0%	20µM*
Oc1ccc(O)c(Cc2nc3ccccc3[nH]2)c1	-12%	u	u	-72%	0%	x
CC[n+]1ccccc1/C=C/c1ccc(N(C)C)cc1	u	2.8µM*	x	-79%	-10%	x
CCCSc1nc2ccsc2c(=O)n1CC	-4%	-8%	u	10%[10 µM]	-2%	x
COC(=O)c1cc(=O)nc2sc3ccccc3n12	u	-13%	0%	-3%[10 µM]	-3%	-6%
COC(=O)C1CCCCN1C(=O)CCc1nnc(CCc2c[nH]c3ccccc23)o1 (centres undefined)	22µM*	-12%[9.22 µM]	u	-17%[10 µM]	2%	x
CN(C)c1nc(OCCNC(=O)Nc2ccccc2)nc(N2CCCCC2)n1	0.89µM*	-1%[9.22 µM]	x	6%[10 µM]	-1%	x
O=S(=O)(c1cccs1)N1CCCc2cccc(O)c21	u	11µM*	5%	-15%	-5%	13µM*
O=C(Nc1ccc(N2CCN(C(=O)c3cccs3)CC2)cc1)c1cccnc1	1%	-29%	-12%[46 µM]	10%[10 µM]	3%	x
CC(CC(=O)NC1CCCC1)c1ccccc1 (centres undefined)	1%	-19%	-3%	-1%	-3%	2.5µM*
COCCn1c(SCc2c(F)cccc2Cl)nc2c1c(=O)[nH]c(=O)n2C	25µM*	11%	u	-14%[10 µM]	1%	-20%
Cc1nc2ccccc2nc1SCC(=O)c1ccccc1	22µM*	u	u	7%[10 µM]	0%	-19%
c1ccc(-n2ncc3c(NCc4cccs4)ncnc32)cc1	u	-25%	-7%	-16%[10 µM]	0%	5µM*
Cc1c(C(=O)c2no[n+]([O-])c2C(=O)c2cnn(C)c2C)cnn1C	0.89µM*	u	u	-153%	-1%	-16%
CCC(CC)C(=O)Nc1cccc(/C(C)=N/NC(=O)c2ccccc2Cl)c1	13µM*	16%	6%	-28%	1%	-22%
CCc1c(C)sc2nc(C(C)C)nc(SCC(=O)N3CCc4ccccc4C3)c12	-8%	3.5µM*	-8%	-3%[10 µM]	3%	-19%
